From PubChem
mHTT-CaM PPI inh: disrupts binding of mutant huntingtin to calmodulin | P42858 | inhibition, % at 15 µM | 3.6% of 190,000 active | AlphaScreen His-mHTT/GST-CaM binding, luminescence | AID 1671202;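 further: 0% = both proteins with DMSO and 100% = one protein alone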
Pf apPOL inh: Pf-apPOL DNA polymerase inhibition | Recombinant Pf-apPOL, molecular beacon fluorescence, 1.5 h | inhibition, % at 10 µM | 0.25% of 210,000 active
An asterisk follows results filed as active. This is one part of a sample in which hits are shown more often than they occur. No stated cut-off is given here; in the data, active means inhibition above about 50%; inactive means the rest.

`COc1ccc(Br)cc1CN1CCCC1c1cc(C)no1` (configuration not stated) gave mHTT-CaM PPI inh 10.9 and Pf apPOL inh -0.8.
O=C(O)c1ccc(N=Cc2cc(Br)ccc2O)cc1 was read as mHTT-CaM PPI inh 1.0 and Pf apPOL inh 0.7.
Screening Cc1ccnc(NS(=O)(=O)c2ccc(NC(=O)CSc3nc4ccccc4s3)cc2)n1 returned mHTT-CaM PPI inh 42.6 and Pf apPOL inh -13.6.
`CCCc1sc(NC(=O)c2cc(OC)c(OC)c(OC)c2)nc1-c1ccc(OC)c(OC)c1` gave mHTT-CaM PPI inh 54.7* and Pf apPOL inh -1.1.
For CC(O)Cn1c2ccccc2c2cc(Cl)ccc21 (configuration not stated) the results were mHTT-CaM PPI inh 19.3 and Pf apPOL inh 9.2.
`Cc1cc2[nH]c(C(=O)Nc3ccccc3Cl)c(CN3CCOCC3)c2s1` gave mHTT-CaM PPI inh 19.5 and Pf apPOL inh 33.0.
Screening COC(=O)c1ccc(C(=O)Nc2c(C(N)=O)oc3ccccc23)cc1 returned mHTT-CaM PPI inh 19.0 and Pf apPOL inh 0.0.
Screening CCCCNC(=O)C1CCCN(c2ccc(N3CCOCC3)nn2)C1 (configuration not stated) returned mHTT-CaM PPI inh -0.2 and Pf apPOL inh -4.0.
`Cc1c(Cc2ccccc2)sc(NC(=O)CCc2ccccc2)c1C(N)=O` gave mHTT-CaM PPI inh 51.9* and Pf apPOL inh -10.2.
Screening CS(=O)(=O)N(Cc1ccc(C(=O)Nc2ccc(F)cc2)cc1)c1ccccc1 returned mHTT-CaM PPI inh -5.3 and Pf apPOL inh 50.1*.
Screening COc1ccccc1CC(=O)N1CCCC2(C1)Nc1ccccc1NC2=NC(C)(C)C (configuration not stated) returned mHTT-CaM PPI inh 59.0* and Pf apPOL inh 6.1.
Screening CCOc1ccc(CCNC(=O)c2cnn3c4c(cnc23)CC(C)CC4)cc1OCC (configuration not stated) returned mHTT-CaM PPI inh 4.7 and Pf apPOL inh -0.8.
`O=C(NCCc1ccccc1)N1CCC2(CC1)Nc1ccccc1-n1cccc12` gave mHTT-CaM PPI inh 68.6* and Pf apPOL inh -1.6.
Screening N#CC1=C(N)SC(N)=C(C#N)C1c1ccccc1 returned mHTT-CaM PPI inh 28.6 and Pf apPOL inh 0.1.
Screening CC1=NN(c2ccccc2)C(=O)/C1=C/c1ccc([N+](=O)[O-])cc1 returned mHTT-CaM PPI inh 33.0 and Pf apPOL inh -3.4.
Screening COc1cc(/C=C2\C(C)=C([N+](=O)[O-])CS2(=O)=O)ccc1O returned mHTT-CaM PPI inh 86.7* and Pf apPOL inh -1.2.
For Cc1cccc(/C=C/c2ccc3cccc(O)c3n2)c1O the results were mHTT-CaM PPI inh 38.2 and Pf apPOL inh -2.6.
For COc1ccccc1C(=O)Nc1ccccn1 the results were mHTT-CaM PPI inh -8.4 and Pf apPOL inh 1.4.
`Cc1ccccc1N1CC(O)(c2cccc([N+](=O)[O-])c2)[N+]2=C1SCC2` (configuration not stated) gave mHTT-CaM PPI inh 16.0 and Pf apPOL inh -0.2.
Screening Cn1cc2c3c(cccc31)CN(C(=O)c1ccc(Cl)cc1)CC2 returned mHTT-CaM PPI inh 54.3* and Pf apPOL inh -3.5.
CN1C(=O)c2ccccc2C(C(=O)NCCc2ccc(Cl)cc2)C1c1cccs1 (configuration not stated) was read as mHTT-CaM PPI inh 10.0 and Pf apPOL inh -2.8.
Screening CCN(CCCNC(=O)CC(C(=O)N1CCc2ccccc21)n1ccnc1)c1cccc(C)c1 (configuration not stated) returned mHTT-CaM PPI inh 74.0* and Pf apPOL inh -10.5.
`O=[N+]([O-])c1ccc2cc(Br)c3ccccc3c2c1` gave Pf apPOL inh 1.7.
O=C(CCCO)NCCc1nc2ccccc2[nH]1 was read as mHTT-CaM PPI inh -13.4 and Pf apPOL inh -10.7.
For Cc1ccc([C@H]2C[C@H](O)[C@@H](n3cc(-c4ccc(F)cc4)nn3)CN2C(=O)C2CCCCC2)cc1 the results were mHTT-CaM PPI inh 73.9* and Pf apPOL inh -0.4.
`O=[N+]([O-])c1ccc(C=NC2=NN(c3ccccc3)CC2)cc1` gave mHTT-CaM PPI inh 59.0* and Pf apPOL inh 2.7.
For CN(/N=C/c1ccccc1F)C1=NS(=O)(=O)c2ccccc21 the results were mHTT-CaM PPI inh inactive.
Screening COC(=O)c1ccc(OCC2c3cc(OC)c(OC)cc3CCN2C(=O)c2cc(OC)cc(OC)c2)cc1 (configuration not stated) returned mHTT-CaM PPI inh -2.6 and Pf apPOL inh -2.3.
CC(/C=C1N=C(/C=C/c2ccccc2)OC\1=O)=C\c1ccccc1 was read as mHTT-CaM PPI inh 11.0 and Pf apPOL inh -5.3.
`Cc1ccc(NC(=O)C(=O)NCC(c2cccs2)N2CCc3ccccc3C2)cc1F` (configuration not stated) gave mHTT-CaM PPI inh 5.8 and Pf apPOL inh 6.9.
For COc1ccc(C(=O)N2CCC(c3noc(-c4ccccc4C)n3)CC2)cc1 the results were mHTT-CaM PPI inh -1.8 and Pf apPOL inh 1.6.
Screening O=C(C1CCN(c2nc3ccc(-c4ccsc4)nc3s2)CC1)N1CCCC1 returned mHTT-CaM PPI inh 12.1 and Pf apPOL inh -3.2.
`O=C(Cc1csc(NC(=O)c2cnccn2)n1)Nc1nc(-c2cccnc2)cs1` gave mHTT-CaM PPI inh 99.5* and Pf apPOL inh 55.0*.
Cn1cccc1/C=C1\CCC/C(=C\c2cccn2C)C1=O was read as mHTT-CaM PPI inh 79.0* and Pf apPOL inh -2.6.
Screening O=c1cc(C(F)(F)F)[nH]n1-c1ccccc1 returned Pf apPOL inh 5.6.
Screening CC1(C)CC(=O)C2=C(C1)Nc1nc(-c3ccccc3)nn1C2c1ccc(Br)cc1 (configuration not stated) returned mHTT-CaM PPI inh 35.2 and Pf apPOL inh -3.2.
Screening Cc1noc(C)c1CC(=O)N1CCCn2cc(-c3ccccc3)nc21 returned mHTT-CaM PPI inh 53.1* and Pf apPOL inh 6.0.
`COc1ccc(NC(=O)CN2CCN(C3c4ccccc4-c4ccccc43)CC2)cc1` gave mHTT-CaM PPI inh 55.0* and Pf apPOL inh 2.3.
For Cc1ccc(N2NC(=O)/C(=C\c3ccc(Cl)c([N+](=O)[O-])c3)C2=O)cc1C the results were mHTT-CaM PPI inh 96.0* and Pf apPOL inh -3.2.
`N#CC1=C(N)Oc2n[nH]c(-c3ccccn3)c2C1c1ccc2c(c1)OCO2` (configuration not stated) gave mHTT-CaM PPI inh 62.0* and Pf apPOL inh 9.5.
Screening Cc1ccc2nc(Cl)cc(C)c2c1 returned mHTT-CaM PPI inh -3.9.
Screening CC(=O)Nc1cc(C(=O)NC(C)C)c2ccc(C)nc2c1 returned mHTT-CaM PPI inh -6.3 and Pf apPOL inh 31.5.
`O=C(C=Cc1ccco1)c1ccc(O)cc1` gave mHTT-CaM PPI inh 6.4 and Pf apPOL inh 2.3.
CCCN1CCc2nc(Nc3ccccc3OC)ncc2C1 was read as mHTT-CaM PPI inh 0.5 and Pf apPOL inh 95.8*.
